Experimental data: PubChem BioAssay (Tox21)
Inconclusive results are not listed. Calls of active or inactive are those of the source. Calls come from the whole dose curve; as a rule, active = well fitted activation curve with a large enough effect in the repeat runs; inconclusive = weak or mixed curves; inactive = flat fitted curve, though single readings scatter.

Test: A CellTox Green Cytotoxicity Assay to monitor cytotoxicity in HepG2 cells - 24 hour (AID 1224878); note: nearly all actives have a fitted effect of over 45% in size
Details: CellTox Green fluorescence; series mostly up to 76.8 µM; cytotoxicity: at the top concentration
Description: National Center for Advancing Translational Sciences [NCATS]
NIH Chemical Genomics Center [NCGC]
U.S. Environmental Protection Agency [EPA]
National Institutes of Environmental Health Sciences [NIEHS]
National Toxicology Program [NTP]
Cell-based models are critical for drug discovery. Determining the natural cytotoxic effects resulting from test compounds is an essential research activity. A CellTox Green Cytotoxicity Assay to monitor cytotoxicity in real time of continues cell culture during 40 hours of the compound treatment was used to screen Tox21 10K library compounds in HepG2 cells. CellTox Green Cytotoxicity Assay is a nonlytic, homogeneous, biofluorescent method to measure cytotoxicity in cell culture after experimental manipulation. The assay system uses a proprietary asymmetric cyanine dye that is excluded from viable cells but preferentially stains the dead cell's DNA. […] Viable cells produce no appreciable increases in fluorescence. Therefore, the fluorescence signal produced by the binding interaction with dead cell DNA is proportional to cytotoxicity.
The mixture of HepG2 cell suspension and reagents were dispensed at 600cells/6 ul/well in 1536-well tissue culture treated black solid bottom plates using a Multidrop dispenser. After the assay plates were incubated at a 37 C/5% CO2 incubator for 5 hours, 23 nL of compounds dissolved in DMSO, positive and negative controls was transferred to the assay plate by a pintool work station. The plates were incubated at 37 C for 40 hours. The fluorescence intensity were measured at 0h, 8h, 16h, 24h, 32h and 40h time points using ViewLux plate reader during compound treatment.
% is set by controls: 0 for no effect and ±100 for the full control effect; potency is the fitted concentration of half-maximal effect.

| Structure (SMILES) | Potency | cytotoxicity |
| --- | --- | --- |
| N#CC(CCc1ccc(Cl)cc1)(Cn1cncn1)c1ccccc1 (stereo not given) | 21.9 µM (active) | – |
| CCCCN(CCCCO)N=O | – | -10.8% (inactive) |
| O=[N+]([O-])c1cc(Cl)c(Cl)c(Cl)c1 | – | 8.04% (inactive) |
| CC(=O)C(Cl)Cl | – | 8.32% (inactive) |
| CCOP(=S)(OCC)SCSP(=S)(OCC)OCC | – | 8.11% (inactive) |
| NC(=O)c1cc([N+](=O)[O-])cc([N+](=O)[O-])c1 | – | -1.13% [at 35.3 µM] (inactive) |
| CCOP(=S)(OCC)Oc1nc(Cl)n(C(C)C)n1 | – | -7.97% (inactive) |
| CC(C=O)Cc1ccc2c(c1)OCO2 (stereo not given) | – | 2.79% (inactive) |
| CNC(=O)Oc1ccc(N(C)C)c(C)c1 | – | -9.35% (inactive) |
| N#CC(Cl)(Cl)Cl | – | 5.28% (inactive) |
| O=CNC(N1CCN(C(NC=O)C(Cl)(Cl)Cl)CC1)C(Cl)(Cl)Cl (stereo not given) | – | 3.21% (inactive) |
| CCCCC(=O)Cl | – | -3.9% (inactive) |
| C=CCC1=C(C)[C@@H](OC(=O)[C@@H]2[C@@H](C=C(C)C)C2(C)C)CC1=O | 49 µM (active) | – |
| CCC(Cl)[N+](=O)[O-] (stereo not given) | – | 3.67% (inactive) |
| ClC(Cl)(Cl)C(Cl)(Cl)Cl | – | 6.3% (inactive) |
| C[C@]1(O)CC[C@H]2[C@@H]3CCC4=CC(=O)CC[C@]4(C)[C@@]3(F)[C@@H](O)C[C@@]21C | – | 1.58% (inactive) |
| COc1cc(C[C@@H](C)N)c(OC)cc1C | – | 3.93% (inactive) |
| CC1(C)COP(Oc2ccccc2)OC1 | – | -5.21% (inactive) |
| COP(=S)(OC)Oc1ccc(S(N)(=O)=O)cc1 | – | -28.9% [at 35.3 µM] (inactive) |
| O=c1oc2ccccc2c(O)c1C1CCCc2ccccc21 (stereo not given) | – | -6.2% (inactive) |

| Structure (SMILES) | Potency | cytotoxicity |
| --- | --- | --- |
| O=C(O)C(Br)CBr (stereo not given) | – | -6.22% (inactive) |
| C[N+](=O)[O-] | – | 3.02% (inactive) |
| CC(CCc1ccccc1)NC(C)C(O)c1ccc(O)cc1 (stereo not given) | – | 7.66% [at 35.3 µM] (inactive) |
| CC(C(=O)c1ccccc1)N(C)C (stereo not given) | – | -1.63% [at 35.3 µM] (inactive) |
| BrCCCCCCBr | – | -0.157% (inactive) |
| ClCC(Cl)(Cl)Cl | – | 1.33% (inactive) |
| CC1CCC(=O)O1 (stereo not given) | – | -8.22% (inactive) |
| CCC(=O)c1ccccc1 | – | 3% (inactive) |
| COC(=O)C(C)Oc1ccc(Oc2ccc(Cl)cc2Cl)cc1 (stereo not given) | – | -2.19% (inactive) |
| CN(C)CCc1ccc(O)cc1 | – | -14.6% [at 35.3 µM] (inactive) |
| c1cc[c]([Hg][c]2ccccc2)cc1 | 43.6 µM (active) | – |
| CC(C)(C)OC(=O)c1ncn2c1[C@@H]1CCCN1C(=O)c1c(Br)cccc1-2 | – | -15% [at 35.3 µM] (inactive) |
| O=C(Oc1ccc(Br)cc1)N1CCN2CCC1CC2 | – | -1.89% (inactive) |
| CCOP(=S)(OCC)SCSc1ccc(Cl)cc1 | – | -5.26% (inactive) |
| O=C1OC(c2ccc(O)c(S(=O)(=O)O)c2)(c2ccc(O)c(S(=O)(=O)O)c2)c2c(Br)c(Br)c(Br)c(Br)c21 | – | -15.2% [at 35.3 µM] (inactive) |
| O=C1OC(=O)C2C1C1(Cl)C(Cl)=C(Cl)C2(Cl)C1(Cl)Cl (stereo not given) | – | -16.1% (inactive) |
| Cc1ncc2n1-c1ccc(Cl)cc1C(c1ccccc1F)=NC2 | – | -3.32% [at 35.3 µM] (inactive) |
| CS(=O)(=O)c1cc(C(F)(F)F)ccc1C(=O)c1cnoc1C1CC1 | – | -13.7% (inactive) |
| CCCSP(=O)(OCC)Oc1ccc(Br)cc1Cl (stereo not given) | – | -0.704% [at 35.3 µM] (inactive) |
| CC(C)[N+](=O)[O-] | – | -0.111% (inactive) |
